# ChEMBL document CHEMBL1961873, “Compounds: GSK PKIS; Assays: Nanosyn kinase panel” (2012)
# Experiments:
# [1] = molecular target: Fibroblast growth factor receptor 4 (Homo sapiens) (UniProt P22455); conditions: at 1 µM;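 further: reported figure is the averaged percent inhibition of FGFR4, from the GSK PKIS kinase screening panel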
# [2] = molecular target: Tyrosine-protein kinase Fgr (Homo sapiens) (UniProt P09769); conditions: at 0.1 µM
# [3] = molecular target: Tyrosine-protein kinase Fgr (Homo sapiens) (UniProt P09769); conditions: at 1 µM
# [4] = molecular target: Vascular endothelial growth factor receptor 1 (Homo sapiens) (UniProt P17948); conditions: at 0.1 µM
# [5] = molecular target: Vascular endothelial growth factor receptor 1 (Homo sapiens) (UniProt P17948); conditions: at 1 µM
# [6] = molecular target: Receptor-type tyrosine-protein kinase FLT3 (Homo sapiens) (UniProt P36888); conditions: at 0.1 µM
# [7] = molecular target: Receptor-type tyrosine-protein kinase FLT3 (Homo sapiens) (UniProt P36888); conditions: at 1 µM
# [8] = tested on: T1, Receptor-type tyrosine-protein kinase FLT3 (Homo sapiens), P36888 [D835Y]; conditions: at 0.1 µM
# T1 sequence (whole entry): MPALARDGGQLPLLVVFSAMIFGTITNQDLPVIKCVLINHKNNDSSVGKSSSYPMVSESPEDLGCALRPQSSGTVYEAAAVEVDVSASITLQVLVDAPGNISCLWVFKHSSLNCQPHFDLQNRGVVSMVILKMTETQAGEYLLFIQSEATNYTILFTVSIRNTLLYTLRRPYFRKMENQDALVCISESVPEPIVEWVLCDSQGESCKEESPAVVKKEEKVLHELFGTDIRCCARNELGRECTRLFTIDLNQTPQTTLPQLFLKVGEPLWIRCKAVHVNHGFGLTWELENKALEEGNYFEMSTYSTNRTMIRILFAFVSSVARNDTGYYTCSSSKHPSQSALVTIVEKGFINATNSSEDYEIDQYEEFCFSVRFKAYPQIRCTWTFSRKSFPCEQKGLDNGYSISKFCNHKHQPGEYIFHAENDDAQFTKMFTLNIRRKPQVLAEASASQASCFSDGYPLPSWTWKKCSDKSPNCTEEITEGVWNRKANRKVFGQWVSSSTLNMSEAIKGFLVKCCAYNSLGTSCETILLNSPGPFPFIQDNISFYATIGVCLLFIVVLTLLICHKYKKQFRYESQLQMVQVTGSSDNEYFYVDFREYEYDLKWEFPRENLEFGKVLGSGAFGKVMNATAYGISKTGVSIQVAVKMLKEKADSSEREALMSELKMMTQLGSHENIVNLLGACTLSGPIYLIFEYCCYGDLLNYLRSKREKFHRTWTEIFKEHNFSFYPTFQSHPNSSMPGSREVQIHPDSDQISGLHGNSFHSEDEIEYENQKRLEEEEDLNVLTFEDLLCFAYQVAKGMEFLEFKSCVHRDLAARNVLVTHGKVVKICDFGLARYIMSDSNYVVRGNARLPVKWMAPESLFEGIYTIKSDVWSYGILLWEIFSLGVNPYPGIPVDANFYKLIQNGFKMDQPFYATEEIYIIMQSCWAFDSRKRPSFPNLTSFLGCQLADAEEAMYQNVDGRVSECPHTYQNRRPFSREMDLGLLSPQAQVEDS
# [9] = molecular target: Non-receptor tyrosine-protein kinase TYK2 (Homo sapiens) (UniProt P29597); conditions: at 1 µM;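 further: values are mean percent inhibition of TYK2 kinase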
# Chain of Non-receptor tyrosine-protein kinase TYK2 (Homo sapiens) (P29597 whole entry): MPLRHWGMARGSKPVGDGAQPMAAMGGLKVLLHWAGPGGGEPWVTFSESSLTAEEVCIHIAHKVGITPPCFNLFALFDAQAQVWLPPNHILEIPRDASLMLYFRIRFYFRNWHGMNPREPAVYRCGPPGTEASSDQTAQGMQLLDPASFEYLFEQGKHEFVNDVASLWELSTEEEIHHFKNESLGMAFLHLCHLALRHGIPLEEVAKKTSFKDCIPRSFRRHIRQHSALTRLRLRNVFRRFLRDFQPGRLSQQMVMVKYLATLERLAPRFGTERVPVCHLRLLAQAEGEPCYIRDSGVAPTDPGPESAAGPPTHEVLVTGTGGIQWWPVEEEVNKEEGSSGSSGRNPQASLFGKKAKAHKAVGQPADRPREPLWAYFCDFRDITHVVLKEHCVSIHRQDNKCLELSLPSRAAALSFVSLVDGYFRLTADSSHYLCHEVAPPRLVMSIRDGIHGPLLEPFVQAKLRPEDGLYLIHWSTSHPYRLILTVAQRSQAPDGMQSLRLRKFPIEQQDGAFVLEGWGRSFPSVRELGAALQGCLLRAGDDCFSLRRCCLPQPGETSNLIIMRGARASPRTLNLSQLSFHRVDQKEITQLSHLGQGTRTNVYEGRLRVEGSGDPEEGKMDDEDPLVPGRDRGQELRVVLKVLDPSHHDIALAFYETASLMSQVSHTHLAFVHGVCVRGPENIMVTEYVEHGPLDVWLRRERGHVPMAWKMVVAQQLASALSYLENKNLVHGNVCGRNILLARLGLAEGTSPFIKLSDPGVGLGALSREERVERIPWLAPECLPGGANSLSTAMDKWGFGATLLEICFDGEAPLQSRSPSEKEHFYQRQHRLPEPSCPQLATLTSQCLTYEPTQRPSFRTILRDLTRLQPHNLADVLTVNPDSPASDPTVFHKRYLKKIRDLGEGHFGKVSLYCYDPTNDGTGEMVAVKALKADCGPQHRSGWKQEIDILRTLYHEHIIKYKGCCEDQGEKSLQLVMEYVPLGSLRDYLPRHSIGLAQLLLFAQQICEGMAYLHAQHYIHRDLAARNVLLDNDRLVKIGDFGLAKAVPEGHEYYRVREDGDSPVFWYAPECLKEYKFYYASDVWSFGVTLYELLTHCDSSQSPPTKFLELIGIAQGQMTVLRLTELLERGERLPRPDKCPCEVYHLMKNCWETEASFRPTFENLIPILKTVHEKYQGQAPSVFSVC
# [10] = molecular target: T2, Tyrosine-protein kinase receptor TYRO3 (Homo sapiens) (UniProt Q06418); conditions: at 0.1 µM
# T2 sequence (whole entry): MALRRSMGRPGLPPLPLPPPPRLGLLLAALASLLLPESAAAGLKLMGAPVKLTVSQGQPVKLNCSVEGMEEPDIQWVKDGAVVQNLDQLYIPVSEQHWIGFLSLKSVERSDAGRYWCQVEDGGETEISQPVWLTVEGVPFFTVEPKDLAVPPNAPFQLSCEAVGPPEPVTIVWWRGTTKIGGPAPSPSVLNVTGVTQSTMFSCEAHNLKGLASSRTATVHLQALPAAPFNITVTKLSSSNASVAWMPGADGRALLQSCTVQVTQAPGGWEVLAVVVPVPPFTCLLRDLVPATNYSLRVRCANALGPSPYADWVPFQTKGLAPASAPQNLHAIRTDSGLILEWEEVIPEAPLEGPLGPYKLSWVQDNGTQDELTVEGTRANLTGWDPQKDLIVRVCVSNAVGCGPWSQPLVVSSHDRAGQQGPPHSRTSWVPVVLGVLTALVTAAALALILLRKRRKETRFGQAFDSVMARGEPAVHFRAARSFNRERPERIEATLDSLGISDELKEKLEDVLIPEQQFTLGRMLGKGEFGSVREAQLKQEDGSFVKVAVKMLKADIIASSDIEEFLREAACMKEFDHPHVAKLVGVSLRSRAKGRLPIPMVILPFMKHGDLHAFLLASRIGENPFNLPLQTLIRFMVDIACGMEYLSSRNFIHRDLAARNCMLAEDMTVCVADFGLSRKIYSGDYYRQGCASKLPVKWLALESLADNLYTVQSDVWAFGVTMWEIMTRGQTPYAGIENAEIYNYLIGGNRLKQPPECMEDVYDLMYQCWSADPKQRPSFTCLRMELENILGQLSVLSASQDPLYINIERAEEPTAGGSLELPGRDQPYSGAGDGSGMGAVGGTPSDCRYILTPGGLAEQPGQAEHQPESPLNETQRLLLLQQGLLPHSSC
# [11] = molecular target: T2, Tyrosine-protein kinase receptor TYRO3 (Homo sapiens); conditions: at 1 µM
# [12] = molecular target: Tyrosine-protein kinase Yes (Homo sapiens) (UniProt P07947); conditions: at 0.1 µM
# Chain of Tyrosine-protein kinase Yes (Homo sapiens) (P07947 2-543 limits assumed): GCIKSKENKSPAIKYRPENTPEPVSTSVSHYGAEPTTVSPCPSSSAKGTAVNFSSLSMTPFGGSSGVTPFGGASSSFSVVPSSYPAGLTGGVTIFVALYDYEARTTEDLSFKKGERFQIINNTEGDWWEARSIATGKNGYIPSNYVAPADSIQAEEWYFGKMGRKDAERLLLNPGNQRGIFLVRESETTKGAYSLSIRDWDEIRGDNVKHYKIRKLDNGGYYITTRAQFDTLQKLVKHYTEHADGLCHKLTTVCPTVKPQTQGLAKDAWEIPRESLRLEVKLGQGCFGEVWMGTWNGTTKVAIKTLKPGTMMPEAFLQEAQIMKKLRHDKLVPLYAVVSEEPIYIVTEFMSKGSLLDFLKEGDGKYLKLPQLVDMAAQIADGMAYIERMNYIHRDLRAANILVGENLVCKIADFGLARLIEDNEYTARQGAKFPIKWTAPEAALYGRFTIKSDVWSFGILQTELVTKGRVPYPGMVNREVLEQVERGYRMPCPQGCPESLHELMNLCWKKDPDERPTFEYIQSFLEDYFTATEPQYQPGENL
# [13] = molecular target: Tyrosine-protein kinase Yes (Homo sapiens) (UniProt P07947); conditions: at 1 µM
# [14] = molecular target: T3, Tyrosine-protein kinase ZAP-70 (Homo sapiens) (UniProt P43403); conditions: at 0.1 µM
# T3 sequence (whole entry): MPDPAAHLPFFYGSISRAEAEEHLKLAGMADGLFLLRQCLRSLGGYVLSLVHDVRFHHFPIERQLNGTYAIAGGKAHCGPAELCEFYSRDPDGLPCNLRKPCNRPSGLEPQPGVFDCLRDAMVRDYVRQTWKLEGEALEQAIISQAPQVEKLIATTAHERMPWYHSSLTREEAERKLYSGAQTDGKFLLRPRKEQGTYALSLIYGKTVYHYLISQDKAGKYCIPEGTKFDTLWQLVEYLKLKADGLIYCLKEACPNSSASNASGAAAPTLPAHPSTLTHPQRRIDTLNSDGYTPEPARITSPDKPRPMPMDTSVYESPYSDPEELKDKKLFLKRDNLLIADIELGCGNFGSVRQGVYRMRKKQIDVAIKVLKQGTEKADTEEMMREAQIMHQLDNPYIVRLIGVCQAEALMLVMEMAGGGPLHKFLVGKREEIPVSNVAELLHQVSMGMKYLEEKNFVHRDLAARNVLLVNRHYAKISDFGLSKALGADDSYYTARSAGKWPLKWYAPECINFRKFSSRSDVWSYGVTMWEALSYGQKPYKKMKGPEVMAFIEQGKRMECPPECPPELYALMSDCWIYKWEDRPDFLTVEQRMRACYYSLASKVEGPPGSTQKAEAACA
# [15] = molecular target: T3, Tyrosine-protein kinase ZAP-70 (Homo sapiens); conditions: at 1 µM
# [16] = molecular target: Serine/threonine-protein kinase B-raf (Homo sapiens) (UniProt P15056); conditions: at 0.1 µM
# Chain of Serine/threonine-protein kinase B-raf (Homo sapiens) (P15056 whole entry): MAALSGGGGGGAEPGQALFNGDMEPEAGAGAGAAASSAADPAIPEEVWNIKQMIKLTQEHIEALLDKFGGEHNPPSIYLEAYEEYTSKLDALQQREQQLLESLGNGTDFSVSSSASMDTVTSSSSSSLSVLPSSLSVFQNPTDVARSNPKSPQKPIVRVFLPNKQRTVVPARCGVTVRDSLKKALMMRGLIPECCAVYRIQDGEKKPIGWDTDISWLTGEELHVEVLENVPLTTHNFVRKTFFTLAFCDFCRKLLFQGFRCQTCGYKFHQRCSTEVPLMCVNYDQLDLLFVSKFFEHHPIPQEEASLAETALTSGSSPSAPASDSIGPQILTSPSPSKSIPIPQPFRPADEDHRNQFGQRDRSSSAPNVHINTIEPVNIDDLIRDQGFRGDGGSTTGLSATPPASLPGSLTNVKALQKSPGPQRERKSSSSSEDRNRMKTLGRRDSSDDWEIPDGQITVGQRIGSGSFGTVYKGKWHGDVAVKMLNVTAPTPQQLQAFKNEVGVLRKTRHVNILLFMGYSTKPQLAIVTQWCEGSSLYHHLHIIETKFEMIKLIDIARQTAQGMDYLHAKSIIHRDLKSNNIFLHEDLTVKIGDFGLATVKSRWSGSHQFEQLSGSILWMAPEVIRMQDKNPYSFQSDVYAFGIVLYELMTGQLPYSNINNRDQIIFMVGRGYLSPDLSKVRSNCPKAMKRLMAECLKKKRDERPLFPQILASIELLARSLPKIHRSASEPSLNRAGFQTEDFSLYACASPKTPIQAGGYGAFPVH
# [17] = molecular target: Serine/threonine-protein kinase B-raf (Homo sapiens) (UniProt P15056); conditions: at 1 µM
# [18] = tested on: Serine/threonine-protein kinase B-raf (Homo sapiens), P15056 [V600E]; conditions: at 0.1 µM
# Chain of Serine/threonine-protein kinase B-raf (Homo sapiens), P15056 [V600E] (P15056 whole entry V600E): as the sequence (P15056 whole entry) above, with V600E counted along it
# [19] = tested on: Serine/threonine-protein kinase B-raf (Homo sapiens), P15056 [V600E]; conditions: at 1 µM
# [20] = molecular target: RAF proto-oncogene serine/threonine-protein kinase (Homo sapiens) (UniProt P04049); conditions: at 0.1 µM;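 further: values are mean CRAF kinase inhibition from profiling of the GSK Published Kinase Inhibitor Set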
# Chain of RAF proto-oncogene serine/threonine-protein kinase (Homo sapiens) (P04049 whole entry): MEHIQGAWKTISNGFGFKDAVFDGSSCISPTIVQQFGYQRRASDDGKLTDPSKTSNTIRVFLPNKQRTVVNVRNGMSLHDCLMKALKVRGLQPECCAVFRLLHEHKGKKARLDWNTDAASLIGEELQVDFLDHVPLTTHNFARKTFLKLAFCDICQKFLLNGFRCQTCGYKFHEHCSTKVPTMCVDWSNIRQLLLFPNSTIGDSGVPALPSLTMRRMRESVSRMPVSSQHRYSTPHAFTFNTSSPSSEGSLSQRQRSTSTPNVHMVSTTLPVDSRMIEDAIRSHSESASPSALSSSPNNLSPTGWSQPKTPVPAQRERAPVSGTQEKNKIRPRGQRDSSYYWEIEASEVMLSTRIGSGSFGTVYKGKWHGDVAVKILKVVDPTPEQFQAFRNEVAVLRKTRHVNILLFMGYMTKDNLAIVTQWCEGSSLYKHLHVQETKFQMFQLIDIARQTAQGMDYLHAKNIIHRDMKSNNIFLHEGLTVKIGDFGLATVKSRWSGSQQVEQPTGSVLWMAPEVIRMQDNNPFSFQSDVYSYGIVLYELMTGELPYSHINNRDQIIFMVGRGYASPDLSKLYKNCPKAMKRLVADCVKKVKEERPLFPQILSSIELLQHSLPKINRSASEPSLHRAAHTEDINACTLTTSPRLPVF
# Chain of Fibroblast growth factor receptor 4 (Homo sapiens) (P22455 22-802 limits assumed): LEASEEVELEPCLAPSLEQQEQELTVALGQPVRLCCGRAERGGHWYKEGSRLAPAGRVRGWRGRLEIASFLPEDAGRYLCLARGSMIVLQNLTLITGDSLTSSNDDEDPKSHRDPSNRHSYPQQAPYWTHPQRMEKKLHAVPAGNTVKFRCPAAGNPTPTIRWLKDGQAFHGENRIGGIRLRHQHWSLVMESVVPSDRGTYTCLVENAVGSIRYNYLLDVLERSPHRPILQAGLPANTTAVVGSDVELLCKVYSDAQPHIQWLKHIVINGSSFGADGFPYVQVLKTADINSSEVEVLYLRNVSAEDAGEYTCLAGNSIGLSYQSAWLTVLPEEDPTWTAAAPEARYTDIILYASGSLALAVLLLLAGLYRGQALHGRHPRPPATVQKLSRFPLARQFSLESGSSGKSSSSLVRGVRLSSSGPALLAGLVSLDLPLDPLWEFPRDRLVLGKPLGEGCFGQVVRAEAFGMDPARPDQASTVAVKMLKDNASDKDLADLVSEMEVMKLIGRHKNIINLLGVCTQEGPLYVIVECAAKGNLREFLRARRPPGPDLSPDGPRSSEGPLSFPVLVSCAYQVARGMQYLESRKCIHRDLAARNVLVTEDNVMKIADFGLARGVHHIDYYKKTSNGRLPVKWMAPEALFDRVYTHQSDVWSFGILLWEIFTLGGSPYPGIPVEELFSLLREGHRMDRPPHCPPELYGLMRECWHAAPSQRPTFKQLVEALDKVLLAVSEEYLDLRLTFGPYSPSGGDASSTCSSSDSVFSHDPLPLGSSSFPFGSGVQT
# Chain of Tyrosine-protein kinase Fgr (Homo sapiens) (P09769 2-529 limits assumed): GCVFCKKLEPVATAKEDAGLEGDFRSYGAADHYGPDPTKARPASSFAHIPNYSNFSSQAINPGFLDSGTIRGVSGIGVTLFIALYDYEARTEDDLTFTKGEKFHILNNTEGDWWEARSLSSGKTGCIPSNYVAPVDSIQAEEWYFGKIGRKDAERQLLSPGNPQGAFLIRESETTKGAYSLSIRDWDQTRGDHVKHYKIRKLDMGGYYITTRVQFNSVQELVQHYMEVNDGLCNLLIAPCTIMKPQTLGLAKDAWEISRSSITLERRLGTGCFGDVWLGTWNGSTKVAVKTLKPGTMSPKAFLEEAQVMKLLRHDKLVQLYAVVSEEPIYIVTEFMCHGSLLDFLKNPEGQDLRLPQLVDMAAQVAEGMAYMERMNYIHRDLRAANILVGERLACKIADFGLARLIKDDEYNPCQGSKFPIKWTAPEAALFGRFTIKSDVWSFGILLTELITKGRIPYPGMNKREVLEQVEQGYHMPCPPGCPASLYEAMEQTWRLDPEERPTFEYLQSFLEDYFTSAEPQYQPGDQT
Compound,inhibition [1] [%],inhibition [2] [%],inhibition [3] [%],inhibition [4] [%],inhibition [5] [%],inhibition [6] [%],inhibition [7] [%],inhibition [8] [%],inhibition [9] [%],inhibition [10] [%],inhibition [11] [%],inhibition [12] [%],inhibition [13] [%],inhibition [14] [%],inhibition [15] [%],inhibition [16] [%],inhibition [17] [%],inhibition [18] [%],inhibition [19] [%],inhibition [20] [%]
CCn1c(-c2nonc2N)nc2c(C#CC(C)(C)O)nc(OC[C@H](N)c3ccccc3)cc21,2.04,0.69,5.54,6.07,30.4,2.64,2.43,-0.59,-3.88,0.23,1.88,2.49,7.77,0.59,-2.5,1.18,5.43,1.68,2.41,-2.29
COC(=O)Nc1nc2ccc(S(=O)(=O)c3ccc(NC(=O)Nc4cc(C(F)(F)F)ccc4F)cc3)cc2[nH]1,0.83,0.25,6.79,0.68,-0.67,-0.31,3.96,-2.76,0.09,0.25,2.45,1.97,-2.4,2.44,3.21,3.07,3.12,3.61,4.39,-1.21
COc1cc(N2CCN(C(C)C)CC2)ccc1Nc1nc(Nc2ccc(F)cc2C(N)=O)c2cc[nH]c2n1,7.42,0.9,5.03,-0.84,0.61,2.47,8.56,2.42,-2.61,0.64,2.95,0.75,7.33,6.3,23.5,2.3,16.1,1.62,13.7,0.33
c1ccc(COc2ccc(Nc3ncnc4ccc(-c5ccco5)cc34)cc2)cc1,0.84,3.1,7.56,-2.31,-0.13,0.33,3.12,-0.59,-2.46,0.34,1.86,3.28,13.1,-2.15,0.17,1.52,1.99,2.01,3.23,11.2
O=C(O[C@H]1CN[C@H](C#Cc2cc3ncnc(Nc4ccc(Cc5ccccc5)cc4)c3s2)C1)N1CCOCC1,0.95,5.25,20.8,-0.12,2.35,-1.61,0.34,5.18,-3.27,0.99,0.43,7.04,38.8,-0.2,2.04,3.95,4.23,3.02,3.28,-1.64
CCn1c(-c2nonc2N)nc2c(C#CC(C)(C)O)ncc(OC3CCNCC3)c21,-1.22,1.43,4.57,5.67,16.4,3.32,3.82,1.56,-1.36,2.05,2.44,1.38,5.89,0.49,1.77,3.57,6.35,4.12,3.02,8.75
COc1cccc(-c2c[nH]c3c(N/N=C/c4ccncc4)ncnc23)c1,2.46,14.2,54.2,2.08,18.4,6.9,39,16.4,10.5,7.3,38,19.6,65.2,1.26,1.55,3.1,11,3.98,11.2,2.82
CNC(=O)c1cccc(C#Cc2cncnc2Nc2ccc(OCc3cccc(F)c3)c(Cl)c2)c1,1.45,4.48,6.13,1.95,1.32,1.74,3.22,1.13,0.07,3.38,1.74,2.71,4.41,2.49,-0.96,0.05,2.22,0.09,1.59,2.66
N#Cc1c(NC(=O)c2ccc(F)cc2)sc2c1CCCC2,1.31,2.11,1.83,0.3,1.63,-2.18,0.66,-4.75,-1.49,0.28,2.87,0.59,4.07,1.26,2.47,1.72,3.03,1.04,2.86,-3.13
CCCN(CCS(C)(=O)=O)Cc1ccc(-c2ccc3ncnc(Nc4ccc(OCc5cccc(F)c5)c(Cl)c4)c3c2)o1,3.7,3.69,7.51,-1,1.07,0.88,1.93,1.48,-0.78,2.08,1.99,1.86,8.75,–,1.73,3.07,3.72,3.15,3.85,1.57
CCn1cc(-c2ccnc3[nH]ccc23)c(-c2cccc(NC(=O)Nc3ccc(OCc4ccccc4)cc3)c2)n1,3.27,7.42,34.1,-3.05,2.9,-1.9,-2.19,-9.12,0.52,0.03,1.53,1.1,24.8,-0.61,2.51,–,–,–,–,4.65
Fc1ccc(-c2nn3ccccc3c2-c2ccncc2)cc1,2.03,-0.1,6.02,1.98,2.63,-0.06,2.86,-0.98,-0.08,0.22,1.25,0.18,5.66,0.73,2.32,2.84,7.13,2.64,4.72,-1.45
Cc1cccc(Nc2ncc(-c3ccccc3)o2)c1,1.36,2.72,9.59,1.05,11,39.8,81,-4.74,-4.11,1.56,4.61,0.94,11.3,1.66,1.24,2.32,6.08,3.58,3.05,0.64
